Biological target: T1, Methionyl-tRNA synthetase, putative (Leishmania donovani (strain BPK282A1)) (UniProt E9BF75)
T1 sequence (whole entry): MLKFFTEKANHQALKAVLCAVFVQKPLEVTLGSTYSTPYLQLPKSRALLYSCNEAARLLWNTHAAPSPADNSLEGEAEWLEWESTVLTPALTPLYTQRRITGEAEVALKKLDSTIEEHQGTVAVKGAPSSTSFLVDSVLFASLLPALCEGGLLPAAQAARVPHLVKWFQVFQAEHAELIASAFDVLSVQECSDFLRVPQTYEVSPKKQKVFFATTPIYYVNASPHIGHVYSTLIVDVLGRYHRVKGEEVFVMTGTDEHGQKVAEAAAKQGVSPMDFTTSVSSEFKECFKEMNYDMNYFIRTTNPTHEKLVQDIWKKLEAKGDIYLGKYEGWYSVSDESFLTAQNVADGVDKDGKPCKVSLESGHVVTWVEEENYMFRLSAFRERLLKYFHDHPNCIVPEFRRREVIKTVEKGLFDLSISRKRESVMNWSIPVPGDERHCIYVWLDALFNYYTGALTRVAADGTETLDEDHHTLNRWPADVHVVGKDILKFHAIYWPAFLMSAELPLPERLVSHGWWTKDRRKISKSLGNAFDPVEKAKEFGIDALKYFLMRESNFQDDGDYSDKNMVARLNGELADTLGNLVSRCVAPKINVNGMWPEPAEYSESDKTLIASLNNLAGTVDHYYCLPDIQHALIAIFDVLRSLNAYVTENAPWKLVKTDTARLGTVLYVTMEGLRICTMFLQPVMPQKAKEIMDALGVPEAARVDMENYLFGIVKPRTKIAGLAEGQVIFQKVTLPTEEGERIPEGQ
Test: Leishmania donovani Methionine tRNA synthetase (LdMetRS):v7. Dose response assay
Assay type: functional
Design: conc 80 nM, time 150 minutes

OCCNc1nccc(Nc2cccc(F)c2)n1
PXC50 (MAX_EFFECT 6.168224299): < 4
PXC50 (MAX_EFFECT 6.404958678): < 4
PXC50 (MAX_EFFECT 9.691629956): < 4

Cc1cnn(CCNCc2c(C)nn(-c3ccccc3)c2C)c1
PXC50 (MAX_EFFECT 6.52173913): < 4
PXC50 (MAX_EFFECT 6.802721088): < 4
PXC50 (MAX_EFFECT 12.78458844): < 4

OCCCNc1nccc(Nc2cccc(C(F)(F)F)c2)n1
PXC50 (MAX_EFFECT 6.834532374): < 4
PXC50 (MAX_EFFECT 6.86695279): < 4
PXC50 (MAX_EFFECT 9.976247031): < 4

NC(=O)c1cccnc1Nc1cccc(C(F)(F)F)c1
PXC50 (MAX_EFFECT 7.210626186): < 4
PXC50 (MAX_EFFECT 13.42975207): < 4
PXC50 (MAX_EFFECT 16.74008811): < 4

Cn1ncc2c(NCCO)nc(NCc3cccnc3)nc21
PXC50 (MAX_EFFECT 7.969639469): < 4
PXC50 (MAX_EFFECT 8.113207547): < 4
PXC50 (MAX_EFFECT 12.78538813): < 4

Cn1ncc2c(NCCO)nc(NCc3cccc(F)c3)nc21
PXC50 (MAX_EFFECT 8.142493639): < 4
PXC50 (MAX_EFFECT 8.301886792): < 4
PXC50 (MAX_EFFECT 9.649122807): < 4

CC(CO)Nc1nc(Nc2cccc(C(F)(F)F)c2)nc2c1cnn2C (centres undefined)
PXC50 (MAX_EFFECT 16.69829222): < 4
PXC50 (MAX_EFFECT 21.69811321): < 4
PXC50 (MAX_EFFECT 22.37442922): < 4

Nc1cc2c(nn1)CCN(C(=O)c1csc(-c3cccs3)n1)C2
PXC50 (MAX_EFFECT 19.04761905): < 4
PXC50 (MAX_EFFECT 19.56521739): < 4
PXC50 (MAX_EFFECT 20.14010508): < 4

Cn1ncc2c(NCCS(C)(=O)=O)nc(Nc3ccc(F)c(F)c3)nc21
PXC50 (MAX_EFFECT 19.95249406): < 4
PXC50 (MAX_EFFECT 30.90128755): < 4
PXC50 (MAX_EFFECT 33.0754352): < 4

OCCNc1nc(Nc2cccc(C(F)(F)F)c2)nc2ccsc12
PXC50 (MAX_EFFECT 27.65957447): < 4
PXC50 (MAX_EFFECT 37.44493392): < 4
PXC50 (MAX_EFFECT 44.00826446): < 4

Cc1nc(-c2cc(Cl)c3c(c2)CC(CN)O3)c[nH]1 (centres undefined)
PXC50 (MAX_EFFECT 32.65306122): < 4
PXC50 (MAX_EFFECT 37.68115942): < 4
PXC50 (MAX_EFFECT 41.5061296): < 4

NC1CCN(C2CCN(c3ccc(-c4ccco4)cc3)CC2)CC1
PXC50 (MAX_EFFECT 34.50087566): < 4
PXC50 (MAX_EFFECT 44.89795918): < 4
PXC50 (MAX_EFFECT 51.44927536): < 4

COc1ccc(-c2nc3c([nH]2)CCNC3C(=O)O)c2ccc(C)nc12 (centres undefined)
PXC50 (BOTTOM 1.718114205, HILLSLOPE 1.017534888, MAX_EFFECT 58.69565217, TOP 100.0): 4.17
PXC50 (BOTTOM 3.702697872, HILLSLOPE 1.816429842, MAX_EFFECT 76.89768977, TOP 100.0): 4.25
PXC50 (BOTTOM -10.20592251, HILLSLOPE 0.737543358, MAX_EFFECT 64.87455197, TOP 100.0): 4.33

Cc1cc(Nc2ccc(F)c(F)c2)nc(NCCO)n1
PXC50 (BOTTOM -0.152929864, HILLSLOPE 0.883857243, MAX_EFFECT 83.3655706, TOP 93.53791092): 5.04
PXC50 (BOTTOM -2.585097693, HILLSLOPE 0.96868989, MAX_EFFECT 84.50413223, TOP 95.81491094): 4.9
PXC50 (BOTTOM -4.028659836, HILLSLOPE 0.891804294, MAX_EFFECT 83.70044053, TOP 100.2402145): 4.82

Cn1ncc2c(NCCO)nc(Nc3cccc(O)c3)nc21
PXC50 (MAX_EFFECT 5.386416862): < 4
PXC50 (MAX_EFFECT 6.072106262): < 4
PXC50 (MAX_EFFECT 8.167770419): < 4

C[C@H](CO)Nc1nc(Nc2ccc(F)c(F)c2)nc2c1cnn2C
PXC50 (BOTTOM 0.704945414, HILLSLOPE 0.848291247, MAX_EFFECT 90.56603774, TOP 99.28027428): 5.18
PXC50 (BOTTOM -2.01884568, HILLSLOPE 0.856610715, MAX_EFFECT 86.93586698, TOP 98.70470885): 5.08
PXC50 (BOTTOM -5.653457492, HILLSLOPE 0.743768618, MAX_EFFECT 93.13304721, TOP 109.1674954): 5.06

Cc1ccnc(C2CN(Cc3ccc(-c4ccccc4C(=O)O)o3)C2)n1
PXC50 (BOTTOM 9.249913927, HILLSLOPE 1.102722508, MAX_EFFECT 60.83188908, TOP 100.0): 4.12
PXC50 (BOTTOM 9.895143899, HILLSLOPE 1.447637201, MAX_EFFECT 79.86111111, TOP 100.0): 4.36
PXC50 (BOTTOM 14.75237733, HILLSLOPE 1.939721289, MAX_EFFECT 72.48322148, TOP 100.0): 4.2

CC(C)c1nc(N2CCC(N3CCCCCC3)CC2)c2cnn(C)c2n1
PXC50 (BOTTOM 1.611649307, HILLSLOPE 1.510978702, MAX_EFFECT 74.4966443, TOP 100.0): 4.28
PXC50 (BOTTOM 2.404981537, HILLSLOPE 1.138566115, MAX_EFFECT 78.47222222, TOP 100.0): 4.48
PXC50 (BOTTOM 5.527995165, HILLSLOPE 1.337567516, MAX_EFFECT 71.57712305, TOP 100.0): 4.24
